From PubChem BioAssay AID1347423 (Functional Genomics Laboratory (NCATS/FGL), 2020)
Out of some 52,000 sequences screened, about 210 (0.4%) were called active. Only a selection was taken, and actives are over-represented in it overall. A number with no mark means an inactive call.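 Rule for the calls: active = gene whose silencing raises cell survival under the drug, median off-target-corrected z-score across its silencing RNAs 2 or more; inactive = the rest.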

Experiment: Resistance to Poly (ADP-Ribose) Polymerase inhibitor: Gene Identification via Genome-wide siRNA Screen
Conditions: mouse BRCA2 R2336H ES cells, olaparib, CellTiter-Glo viability; active compounds read high
Text: The role of Poly (ADP-Ribose) Polymerase (PARP) proteins in DNA repair has been elegantly utilized for the synthetic lethality-based treatment of BRCA-deficient tumors by PARP inhibitors. PARP inhibitors are now being used for treatment of BRCA-deficient breast and ovarian cancers. […] While several mechanisms of drug resistance have been identified, majority of these tumors develop drug resistance due to unknown causes. To identified novel regulators of chemo-resistance in BRCA2-mutated cells, we performed a genome wide siRNA library screen. We have found ES cells expressing a hypomorphic allele of BRCA2 to be hypersensitive to PAPP inhibitors (such as olaparib). We used ES cells expressing a mutant allele of BRCA2 that has a single amino acid substitution at position 2336 (arginine to histidine, R2336H). The screen was conducted using an Ambion (Thermo) Silencer Mouse Genome siRNA collection. The library targets 17,575 mouse genes with 3 siRNAs per gene. TET2 (E130014J05Rik) was identified as a top candidate.
Transfections were performed in 384 well plates (Corning 3707). Plates were coated with 0.1% gelatin in H2O overnight at ambient temperature. Gelatin solution was aspirated (BioTek EL406) and siRNAs were printed using a Bravo VPrep liquid handler integrated within a BioCel automation platform (Agilent). Cell viability was measured using CellTiter Glo (Promega). For transfections, […] of serum free media containing Lipofectamine RNAiMax […] was added to wells containing siRNA (0.8pmol). Lipid and siRNA were allowed to complex for 45 min at ambient temperature before addition of 1000 cells in DMEM, 30% FBS to yield final transfection mixtures containing 20 nM siRNA in DMEM, 15% FBS. PARPi (olaparib, AZD2281) was added 48 h post-transfection (500 nM) and viability (CellTiter Glo, Promega) was assayed 72 h later on a PerkinElmer Envision 2104 Multilabel plate reader. Ambion Silencer Select Negative Control #2 was incorporated on all screening plates (16 wells) and the median negative control value on each plate was used for normalization. An siRNA targeting Trp53 was used as a positive control. This control yielded a median protective effect of ~1.9 fold versus negative control throughout the screen. The median absolute deviation (MAD) based z-score was calculated for each siRNA. Genes were then ranked by taking the median value for all siRNAs tested against a given gene. Scores were also adjusted for seed-based off-target effects to help deprioritize likely false positives.

| Sequence | z-score |
| --- | --- |
| GUCACUUGGCUUCCAUUGATT against Olfr510 | 1.19 (active) |
| GGACAAAGAAGACUCCCGATT against Dpf2 | 0.386 |
| GCUACUAUAUGCGUUUCUUTT against Fads2 | 1.88 |
| GGCUGUCUUGAUUUUGAUUTT against C3ar1 | -0.0188 |
| GGGCUUCGAUGCUAUCAUCTT against 6430573F11Rik | 0.734 |
| GGACUUAGACAUCCACCUCTT against 1700034O15Rik | -0.799 |
| GGACUUUGAAGAGGACAAUTT against Dhx38 | -2.18 |
| GCCAUUCCGGCAGUAUUACTT against Pdcd7 | 0.524 |
| GGUUUCCAUGGUAACGUGGTT against Tns | 1.17 |
| GGAAAUGUGACCACAAAGATT against Tas2r120 | -0.347 |
| GGCAUUGUGAAGCUGAAACTT against Ptpn9 | 1.93 (active) |
| GGAUGUGGACUCAAAGAAATT against 1110001E17Rik | 1.9 (active) |
| CUGUAAGGCGGAUAAGACCTT against 2610017I09Rik | -0.52 |
| GGCUAGAGAAAUAGUGUUGTT against D6Ertd253e | -0.28 |
| CCGGGUGCUGUUCUAUAAGTT against Pecam1 | 0.0651 |
| CCAACUCGUUAUCACUAUATT against 1700001D09Rik | -0.0393 |
| GGAACUGAUGAAUAUUUCATT against Chrnb1 | 0.177 (active) |
| GGGUUCCUCCUUUCACAGATT against Ppia | -0.754 |
| GGUGGAGUUUGUGCAGAAGTT against 2310026J01Rik | 0.572 |
| GCAGAGGAUAUAAAACAAGTT against Pde2a | 0.234 (active) |
| GGAAUUUGAUUCUCUGCCUTT against 6820429M01 | 0.0636 |
| CCAAUUCUCGAAUCAUUGCTT against Olfr561 | -0.382 |
| GCCCAUUAUUUUCGGACUGTT against Olfr845 | -2.22 |
| GGAACAGAAAGCUAUGGAUTT against Surf6 | -0.706 |
| GGAGCUUCUAGAGAAGAUCTT against Leng5 | -2.29 |
| GCCUUUAUAGUCUUAAGCATT against 2810475A17Rik | -1.55 |
| GGAGAAGAAGAAAAGAACATT against Pom121 | -3.12 |

| Sequence | z-score |
| --- | --- |
| GGUCGGAAGAAUCUAAAGGTT against Dmp1 | 0.0661 |
| GGAUGAACAGGAGAAAGUCTT against Irak2 | 0.0975 |
| GGUAGCUAUCAAGGUCAUCTT against Hunk | -0.704 |
| GCUGAAACCUCAUGAGGAGTT against Ptpn9 | 3.06 (active) |
| GGAUAUUGAACACUUCUUGTT against D330017J20Rik | 1.25 |
| GCUGUUGCUGGCUAUUCUGTT against 5730409G15Rik | 0.298 |
| GCAGUAUAUCCUACAUUGGTT against Olfr510 | 1.69 (active) |
| GGCUCCACCAAAGCCUGUUTT against 2310066N05Rik | -2.31 |
| CCUACUACCUCUGUCAACATT against Nme4 | 1.46 |
| GGUACCUGUUUGUUUUACATT against Epb4.1l4b | 5.02 |
| CCAAAUACGACUUACGAAATT against Ncam2 | 0.897 |
| GGCAUUGUAGAGAUGACUCTT against 4732479N06Rik | 1.16 |
| GGCUCAUCAAAGGAAGAAATT against Araf1 | 1.44 (active) |
| GCUUGGAAGACUGUAAACUTT against 4921521K07Rik | 0.958 |
| GGUCCACGGUUACUAAAAATT against Klrd1 | 2.45 (active) |
| CGUUUUCCACAAAGCAAAATT against Olfr1465 | 0.0226 |
| CCUCCACUUACUUUGGGUGTT against Cic | 1.48 (active) |
| CGGACAUUGUUCUGUUUUCTT against Por | 1.14 |
| GGAGAUGGAGAAGUAGAUUTT against Abcf2 | 0.0903 |
| GGUUAUCACUCCUCAACAATT against Foxp1 | -0.826 |
| GGAUGAAGAGAAAAAUUGATT against Slc20a1 | 2.96 (active) |
| GGAUGUCACAACAGUUAUGTT against Otog | 1.4 |
| GCCCGACAGGAGAUAUUUATT against B230340J04Rik | -1.19 |
| GGUGCCUGACCAAAAAGGATT against A830094I09Rik | 2.67 (active) |
| CCGGCAACAUGCGUGAAUUTT against Trpv4 | -0.769 |
| GGAUUCGGAAUACUACGAUTT against Abo | 1.79 |
| GGGAGAAUUACCAAGAUCUTT against Elac1 | 2.5 |

| Sequence | z-score |
| --- | --- |
| GCACUGGAAUCAAACCAUCTT against Ppp2r5b | 2.45 (active) |
| GCACCCGGCACUAGAAAAATT against Shoc2 | 0.638 |
| GGAGAUGGCUUCUCUCUCGTT against Rarg | 1.37 (active) |
| GGCACACGGUUUUCAUUAATT against Pcdhb5 | -0.354 |
| GAUAUAAGGACUCUUUGAATT against 4732486J07Rik | -0.212 |
| CCGGGUCAGGACAAUUCAUTT against Hsd17b1 | 1.29 (active) |
| CCACACUGAGGACUAUAUUTT against Cstf1 | 0.623 |
| GGGCUACAGCAUGUAUGAGTT against BC057627 | 2.38 (active) |
| GCACUAGUUCUCAAUUUAATT against Antxr1 | 0.317 |
| GCUUAUGAUGAACAAGCCCTT against Aplra1 | 0.51 |
| GGAGACAAAUAUGAUGUAUTT against Hook1 | -1.94 |
| GCAUCUCACUCGUAAAGGUTT against 4732406D01Rik | -0.389 |
| GCAAUCAUUAAGCAGAUCATT against Prkce | -2.49 |
| GGAAUUUUCUAUAGUCCGGTT against Flrt2 | 0.268 |
| GCUCAACAGACUCUGUACUTT against Igsf4d | 2.89 |
| CCAAGUUUUUAUGCAGAUATT against Pip5k1a | -1.31 |
| GGACGAACCUUUAUACCAGTT against Arhgef15 | -1.21 |
| CGGCCUGUUAUAAACCUGCTT against 4933409K07Rik | -0.131 |
| GCCAUUAAUCUCACAUGUATT against A930001N09Rik | -0.871 |
| GGGACACACGGUAUACAUCTT against Pfkl | 0.358 |
| GGGCAUCAGCAUUUGGUCATT against Pparbp | 1.17 |
| CCUUUCAGGCCAAUUGGCATT against Ube2l6 | 0.111 |
| GCUUGACCCUACACUACAGTT against Olfr1121 | 1.25 |
| GUAUGAUGCACUCCAGUUGTT against Hdac8 | -1.38 |
| CCAACUGUAGAUGUAUAUATT against Pmp22 | 0.0495 |
| GGGUUCAAGAGAUGAUAUUTT against Usp11 | 2.47 (active) |
| GCAGAUAUUCUCUGUGCAGTT against Ccnf | 2.22 |

| Sequence | z-score |
| --- | --- |
| GGACUUCAUCAAAGUCUUATT against Cyp11a1 | -1.45 |
| GGACUAUCAGGACCUUUUUTT against Dnajb3 | -1.77 |
| GCGACAACGAUUUUGAAAUTT against Rsu1 | 0.756 |
| GCAUUUUGACCCAAGUGUUTT against Foxq1 | 0.0651 |
| CCUUCUGGUGCUUUUAGAGTT against Tlm | 0.431 |
| GCAGGGACCGUCUAUAACUTT against Ptprb | -0.654 |
| GCAAAGCUGAUGGACUCAATT against 2410018M08Rik | -0.965 |
| CCACUUUCGCUUUACCAAUTT against C330011M18Rik | 0.267 |
| UCAAACUAGGUGCUGUUGUTT against Olfr584 | -1.11 (active) |
| GGGACUGUAAUGUUGACACTT against Olfr560 | 0.851 |
| GGGUCCAUUGUCAAUGUCUTT against Cbr2 | -0.721 |
| GGAGAUCGUGCAAUUCAUUTT against Rasl2-9 | -0.53 |
| GGAAGUAGAGACAGGAGGATT against AF119384 | 1.25 |
| GGAAGUUCAACACCUCCAGTT against BC023296 | -0.673 |
| GGGAGUUUAUUCAAAAGUGTT against Nrbp | 0.522 |
| CGUCUCUGCUGAGAACAUGTT against Kcnk15 | 2.15 (active) |
| GGAAAUUUUGGAGAUGAUATT against 5730444A13Rik | -0.496 |
| GCUGAUGAAGGUGAUACGUTT against Pnma2 | 0.0302 |
| GCACCUUAAAAAUGAAGAUTT against D12Ertd551e | -0.616 |
| CCUUCUGUAGUUGGAAUCATT against 1110038F21Rik | -0.558 |
| CCUACUUCCUCCAUUUAGGTT against 5033413D22Rik | 1.42 |
| GGAGAUGCUGGACUGCUUUTT against Htr1b | -0.751 (active) |
| GGAUGAAAAAUACUGGUGUTT against Ugt8 | 3.17 |
| CCAUGUCCAAUGAGGACUUTT against Htr1b | 1.74 (active) |
